According to PubChem BioAssay (NCI):
This is part of a sample that, as a whole, favours compounds with a hit. Of some 79,000 tested, about 15% had one in any assay. The source made the active and inactive calls. Cut-off read from the data, not from the text of the source: active = growth inhibition above about 70%; inactive = the rest.

Assay: NCI Yeast Anticancer Drug Screen. Data for the rad50EPP+ strain (AID 151);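 note: 0% = growth of vehicle-treated control cultures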
Conditions: S. cerevisiae rad50 mutant strain, stronger effect = higher value
Experimental: Growth inhibition of yeast strains with defined genetic alterations is measured as a screen for potential anti-cancer activity. Selected strains with alterations in DNA damage repair or cell cycle control were exposed to compounds and growth inhibition was measured relative to vehicle treated controls. The strain used in this assay is rad50EPP+

Measured: growth inhibition

O=C(O)c1ccccc1NC(=S)c1ccccc1
inactive: at 1.2 µM 13% | at 3.7 µM 14% | at 11.0 µM 34% | at 33.0 µM 53%
active: at 100.0 µM 83%

CC1(C)[C@@H]2CC[C@]1(C)[C@H](OC(=O)CSC#N)C2
inactive: at 1.2 µM -1% | at 3.7 µM 4% | at 11.0 µM 9% | at 33.0 µM 24% | at 100.0 µM 50%

CC(C)/C(Cl)=N\OC(=O)Nc1ccc(F)cc1
active: at 100.0 µM 98%
inactive: at 1.2 µM 1% | at 3.7 µM 11% | at 11.0 µM 24% | at 33.0 µM 57%

c1ccc2c(c1)sc1nc3ccncc3nc12
active: at 33.0 µM 85% | at 100.0 µM 89%
inactive: at 1.2 µM 23% | at 3.7 µM 52% | at 11.0 µM 55%

Cc1ccc(CSC(N)=Nc2ccccc2)cc1C
inactive: at 1.2 µM 4% | at 3.7 µM 12% | at 11.0 µM 11% | at 33.0 µM 4% | at 100.0 µM 15%

Oc1c(Br)cc(Br)cc1C1CCCCC1
active: at 100.0 µM 87%
inactive: at 1.2 µM 9% | at 3.7 µM 9% | at 11.0 µM 23% | at 33.0 µM 39%

COc1ccccc1N=NC(C(=O)c1ccccc1)C(=O)c1ccccc1
inactive: at 1.2 µM -47% | at 3.7 µM -21% | at 11.0 µM 1% | at 33.0 µM 17% | at 100.0 µM 62%

Cc1cc(CO)c(O)c(CNCc2cc(C)cc(CO)c2O)c1
inactive: at 1.2 µM -24% | at 3.7 µM -23% | at 11.0 µM -33% | at 33.0 µM -29% | at 100.0 µM -13%
